# Sampled rows, rich in hits. Any-hit rate of the full collection: about 14%.
# LASV entry inh: qHTS for Inhibitors of binding or entry into cells for Lassa Virus. actives 1.2% (n = 300,000). Potency, µM (titrated, usually from 37.9 µM), for inactives: at the top dose activity change, negative = inhibition, most hits filed as inhibitors. AID 540256, 2011. Lassa virus pseudotype entry inhibition, cell reporter; calls by dose curve; tested in HEK293 cells; further: potency means the concentration at half of the fitted maximal effect; nearly all actives have a fitted effect of over 50% in size
# Marburg entry inh: qHTS for inhibitors of binding or entry into cells for Marburg Virus; actives 1.8% (n = 300,000); Marburg virus pseudotyped entry inhibition, cell reporter; AID 540276, 2011; Potency, µM (titrated, usually from 37.8 µM), for the others: at the top dose activity change, negative = inhibition, hits mostly inhibitors; calls by dose curve; tested in HEK293 cells; further: potency means the concentration at half of the fitted maximal effect
# Pf growth 96h: Primary qHTS for delayed death inhibitors of the malarial parasite plastid, 96 hour incubation. actives 6.9% (n = 320,000). Potency, µM (top dose mostly 28.7 µM), inactives show top-dose activity change, negative = inhibition, actives largely listed as inhibitors. P. falciparum luciferase reporter growth, 96 h. AID 504834, 2011; further: potency means the concentration at half of the fitted maximal effect
#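 Two parasite generations (96 h, 37 C, 5% CO2) of compound exposure in infected erythrocytes (0.05% parasitemia, 2% hematocrit). Luciferase-reporter P. falciparum; decreased luminescence indicates inhibited growth, aimed at apicoplast-acting delayed death.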
# Pf growth 48h: Primary qHTS for delayed death inhibitors of the malarial parasite plastid, 48 hour incubation | P. falciparum luciferase growth in erythrocytes, 48 h | actives 5.9% (n = 310,000) | AID 504832, 2011 | Potency, µM (highest dose often 28.7 µM), inactives show top-dose activity change, negative = inhibition, most hits filed as inhibitors; further: potency means the concentration at half of the fitted maximal effect
#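 Parasite viability was followed by luminescence of a genomically integrated firefly luciferase. Cultures held 0.1% parasitemia at 2% hematocrit (final), incubated under 5% CO2 at 37 C.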
# HCMV inh: qHTS Assay for inhibitors of the human cytomegalovirus (HCMV) | HFF cells, HCMV-luciferase reporter, 72 h; stronger effect = lower value | activity change, negative = inhibition, % at 57.5 µM | actives 4.5% (n = 410,000) | AID 1259415, 2018; in the data active means activity change below about -60%; inconclusive means no clear call, values can overlap the other calls; inactive means above about -39%
#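 Cell-based, HFFs, 1000 cells/well, 16 h 37C; cpds in DMSO + HCMV-luc, MOI 1 PFU/cell; 72 h 37C; OneGlo luminescence after 5 min RT; norm. to buffer vs Salinomycin 10uM.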
# HCV inh: qHTS Assay for Inhibitors of Hepatitis C Virus (HCV). Huh7.5.1 HCVcc-Cre infection, luciferase reporter, 44 h. Potency, µM (doses to about 41.8 µM), for the others: top-dose activity change, negative = inhibition, most hits filed as inhibitors. actives 3.4% (n = 340,000); further: potency means the concentration at half of the fitted maximal effect
#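 Infectious HCVcc-Cre (~0.5 moi) was added to cells just after compound, with cells seeded 4 h earlier at 1,000 per well. Luciferase activity after 44 h culture reported infection; substrate was incubated 15 min at room temperature before reading.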
# * marks the source's active call; other numbers are inactive results; ? = inconclusive; . = no result shown; ! = not confirmed by another sample; [ ] = remark or other dose. Unless noted, the call rests on the fitted dose curve; in most records, active means well fitted inhibition curve with a large enough effect; inconclusive means small, poorly fitted or top-dose-only effect, or another doubt; inactive means no such curve, though single readings can be large or run the other way. On the % scale 0 is the no-effect control and ±100 the full control effect.
SMILES,LASV entry inh,Marburg entry inh,Pf growth 96h,Pf growth 48h,HCMV inh,HCV inh
C[C@H](NC(=O)c1ccccc1Cl)C(=O)OC(C(=O)Nc1cc(C(F)(F)F)ccc1Cl)c1ccccc1 (some centres not stated),-16%,-16%,8.3µM*,.,-31,?
C[C@@H]1CN([C@@H](C)CO)C(=O)c2cc(Br)cnc2O[C@H]1CN(C)C(=O)CCN1CCCCC1,.,.,.,.,11,.
O=C(CSc1ncn[nH]1)N1N=C2/C(=C/c3ccco3)CCCC2C1c1ccco1 (configuration not stated),-2%,-21%,.,12µM*,-34,?
Cc1cccc(N2C(=S)NC3c4ccccc4OC2(C)C3C(=O)N(C)C)c1 (configuration not stated),?,15%[46.1 µM],9.3µM*,4%,32,8%
CCCc1c(-c2cccc(F)c2)ncn1Cc1ccccc1OC,.,.,.,.,-16,.
NC(=O)c1ccc[n+](CCC[n+]2cccc(C(N)=O)c2)c1,4%,0%,11%,24%,-30,0%
C/C(CC(=O)Nc1ccccn1)=N\NC(=O)C(=O)Nc1ccccc1C,9%,12%,1.9µM*,-4%,-39,14%
OC(CNCCc1ccc(C(F)(F)F)cc1)COc1ccc2ccccc2c1 (configuration not stated),16µM*,?,?,?,-34,?
COc1ccc(N2CCN(C(=O)c3ccc4c(c3)[nH]c(=S)n3c5ccccc5nc43)CC2)cc1,.,.,13%,-12%,-2,.
CCCCN(CC)CCNC(=O)Cn1c(=O)c2cccn2c2cccnc21,-2%[46.1 µM],.,.,.,?,.
CCCS(=O)(=O)NCCc1cc2c(OC)ccc(OC)c2[nH]c1=O,7%,23%,48%,8%,-77*,-4%
COc1cc(/C=N\n2nnnc2N)ccc1O,.,10%,.,.,.,.
Cc1ccc(NC(=O)OCCN(C)C(=O)Nc2ccc(C)cc2C)c(C)c1,.,.,.,.,-35,.
OCCNc1ncnc2c1ncn2[C@H]1CN(Cc2ccc(Cl)cc2)C[C@@H](CO)O1,.,.,.,.,1,.
COc1ccc2oc(C(=O)OCC(=O)c3ccc4c(c3)OCCO4)c(C)c2c1,16µM*,?,24%,.,-21,5%
COc1cc(NC(=S)NC(=O)CCc2ccccc2)cc(OC)c1,-14%,23%,0%,?,-84*,.
COc1ccc(C(C)=O)cc1CSc1nnc(Nc2ccc(C)cc2C)s1,?,?,?,?,-30,?
COC(=O)C1=C(C)N(Cc2ccccc2)C(=O)NC1c1cccc(C(F)(F)F)c1 (configuration not stated),.,17%[14.2 µM],.,.,.,.
COc1cccc(NC(=O)c2nnn(CC(=O)Nc3cc(C)cc(C)c3)c2N)c1,.,.,38%,42%,?,-15%
Cc1ccnc(SCCn2c(N3CCN(c4ccccc4)CC3)nc3c2c(=O)[nH]c(=O)n3C)n1,.,.,4.7µM*,.,3,0%
O=[N+]([O-])c1ccccc1S(=O)(=O)Oc1ccccc1/C=N/n1cnnc1,-4%,-5%,1.9µM*,-20%,-16,3%
Cc1nc2ccc(S(=O)(=O)NCC(=O)NCc3ccc(Cl)cc3)cc2s1,3%[46.1 µM],6%[46.1 µM],31%,5%,-69*!,0%
O=C(O)CCC/C=C\C[C@@H]1[C@@H](/C=C/[C@H](O)C2Cc3ccccc3C2)[C@@H](F)C[C@@H]1O,?,-9%,.,.,.,.
COC(=O)c1ccccc1S(=O)(=O)NCc1nc2nc(C)cc(C)n2n1,.,.,13µM*,37%,43,5%
CCC(C(=O)Nc1ccccc1C(=O)OC)n1nc(C)c2c(C)n(-c3ccc(C)cc3)nc2c1=O (configuration not stated),?,.,.,.,-94*,.
SMILES,LASV entry inh,Marburg entry inh,Pf growth 96h,Pf growth 48h,HCMV inh,HCV inh
COc1ccc(NC(=O)CSc2cccc3cccnc23)c(OC)c1,?,-3%,-15%,34%,-32,-6%
O=C(N/N=C\c1ccc(CNS(=O)(=O)c2ccccc2)o1)C(=O)Nc1ccc(F)cc1,6%,-14%,0%,44%,10,-4%
NC1=C(Cl)C(=O)c2ccccc2C1=O,-11%,?,.,.,-13,8.9µM*
O=C(/C=C/c1ccccc1)Nc1cccc(C(=O)NC2CC2)c1,.,.,.,.,31,?
CC1(C)N=C(N)NC(Nc2cccc(Br)c2)=N1,6%,-1%[46.1 µM],1.2µM*,.,3,33%
CC(=O)C1CCC2C3CCC4CC(=O)CCC4(C)C3C=CC12C (configuration not stated),-1%[46.1 µM],-24%[46.1 µM],.,.,-18,-11%
CCCC(=O)NC(Nc1cccc(C(F)(F)F)c1)C(Cl)(Cl)Cl (configuration not stated),1%,-5%,1.9µM*,?,29,-6%
COc1ccc(C(=O)N2CCC(c3nc(-c4ccc(S(=O)(=O)N5CCCC5)cc4)no3)CC2)cc1,-24%[46.1 µM],?,.,.,-81*,.
O=C(CSc1nnc(COc2cccc3cccnc23)o1)N1CCCC1,?,12%[46.1 µM],17%,-16%,-4,16%
COc1ccc(N(CC(=O)NCc2ccc(F)cc2)C(=O)Cn2nnc(-c3ccc(C)o3)n2)cc1OC,9%[46.1 µM],0%[46.1 µM],-6%,?,8,-5%
COc1ccc(CCNC(=O)CCCCn2c(=O)c3ccccc3n(CC(=O)Nc3c(C)cccc3C)c2=O)cc1OC,4%[46.1 µM],-1%[46.1 µM],.,.,-109*,.
Cc1cc(C(=O)CSc2nc3ccccc3[nH]2)c(C)n1C,?,?,-2%,-39%,-10,-23%
C(=N\Nc1nncc2ccccc12)/c1ccccc1,?,12%,0%,154%,200,14%
COC(=O)c1ccc2nc(NC(=O)C3CCCCC3)sc2c1,14%,?,?,126%,137,6%
Cc1cc(SCC(=O)OC/C(O)=C(\C#N)c2nc3ccccc3[nH]2)c(C)cc1Br,?,?,?,10%,?,2%
COc1ccc(NC(C)=O)cc1NC(=O)c1cccc(C(F)(F)F)c1,-20%,29%[46.1 µM],3%,11%,-40,-19%

# Source: PubChem BioAssay (National Center for Advancing Translational Sciences (NCATS))
